# Screening results: PubChem, National Center for Advancing Translational Sciences (NCATS)
# MmCpn inh – Inhibitors of TCP-1 ring complex (TRiC) of Methanococcus maripaludis (MmCpn): qHTS. Potency, µM (highest dose often 76.9 µM), for inactives: top-dose activity, negative = inhibition, actives largely listed as inhibitors. Chaperonin Mm-Cpn (Methanococcus maripaludis). actives 0.031% (n = 330,000). purified Mm-Cpn ATPase, ADP Transcreener TR-FRET; further: on the % scale 0 is the no-effect control and ±100 the full control effect; nearly all actives have a fitted effect of over 80% in size
#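 25 nM Mm-CPN + cpd, 10 min 37°C; + 10 uM ATP, 30 min 37°C; buffer 30 mM Tris pH 7.4, 100 mM KCl, 5 mM MgCl2, 1 mM DTT; Transcreener ADP HTRF detection 30 min RT.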
# FUS suppressor – qHTS for Suppressors of FUS Proteinopathy: Primary screen using FUS-linked yeast assay; S. cerevisiae FUS-expressing, growth rescue, OD600, 24 h; actives 0.24% (n = 390,000); Potency, µM (series often up to 76.6 µM), most hits filed as activators;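 further: plate controls were DMSO vehicle for no effect and reference control for full effect; nearly all actives have a fitted effect of over 55% in size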
#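 S. cerevisiae expressing FUS from galactose induction served as the toxicity model. Growth after 24hr at 30C, read as absorbance at 600 nm, indicates suppression of toxicity; compounds dosed at several concentrations.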
# Abeta yeast res – qHTS for compounds that reverse cellular toxicity of Amyloid beta (A-beta) peptide in yeast: Primary Screen; actives 0.063% (n = 410,000); Potency, µM (titrated, usually from 46.1 µM), actives largely listed as activators; AID 1347071, 2019; yeast expressing A-beta42, growth rescue, OD600, 48 h; response scale: 0% DMSO, 100% iron-clioquinol control; further: nearly all actives have a fitted effect of over 55% in size
#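 Growth rescue measured by 600 nm absorbance after 48 h yeast culture at 30 C with compound. Values normalized between DMSO and an equimolar ferric chloride plus clioquinol control.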
# aSyn rescue – qHTS of alpha-syn Inhibitors | Yeast expressing alpha-synuclein, growth rescue, BacTiter-Glo, 24 h | Potency, µM (top dose mostly 46.1 µM), without a hit: at the highest dose growth rescue (activation), most hits filed as activators | actives 0.14% (n = 370,000) | AID 652106, 2013; further: % of control where 0% means no effect; nearly all actives have a fitted effect of over 65% in size
#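 Galactose-induced alpha-syn yeast (OD600=0.02, raffinose-pregrown) + pinned cpd, 24 hr, 30 deg C; growth by BacTiter-Glo luminescence. Growth restoration scores as activation.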
# TDP43 rescue – qHTS of TDP-43 Inhibitors; TDP-43 expressing yeast growth rescue, BacTiter-Glo, 24 h; Potency, µM (top dose mostly 46.1 µM), for inactives: top-dose growth rescue (activation), hits mostly activators; actives 1.8% (n = 410,000); further: % of control where 0% means no effect; nearly all actives have a fitted effect of over 50% in size
#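 Yeast cells expressing TDP-43 under galactose induction are exposed to compounds for 24 hr at 30 deg C. BacTiter-Glo luminescence measures growth, so protective compounds score as activators.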
# ClpP mod – qHTS Assay for Activators of ClpP; ATP-dependent Clp protease proteolytic subunit (Bacillus subtilis (strain 168)), P80244; purified B. subtilis ClpP, FRET peptide cleavage, 20 min; Potency, µM (highest dose often 57.5 µM), without a hit: top-dose activity change, negative = active; actives 1.9% (n = 340,000); AID 651965, 2013; active means well fitted falling curve with a large enough effect; inconclusive means small, poorly fitted or top-dose-only effect; inactive means no such curve, though single readings can be large or run the other way; further: the source files actives as falling curves though it sought activators and does not explain the sign; nearly all actives have a fitted effect of over 65% in size
# Target sequence (P80244 whole entry, looked up): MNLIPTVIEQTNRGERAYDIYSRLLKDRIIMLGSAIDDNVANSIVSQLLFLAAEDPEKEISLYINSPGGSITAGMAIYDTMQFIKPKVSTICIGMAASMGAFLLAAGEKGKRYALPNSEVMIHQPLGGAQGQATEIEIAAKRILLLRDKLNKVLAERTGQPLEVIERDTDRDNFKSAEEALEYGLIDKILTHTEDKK
#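 FRET quenching reversal measured ClpP activation: 10 microg/mL B. subtilis ClpP at pH 8 with the FRET-FV decapeptide, read at 430 nm after 320 nm excitation. The 20-min minus 0-min signal was scaled between DMSO/no-enzyme wells and ADEP (5.8 microM final).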
# Numbers without * were called inactive; i = inactive; ? = inconclusive; . = no result given; [ ] = dose if it differs, or a comment. Most compounds without a hit are left out; they make up all but 3.6% or so of the library. Unless noted, the call rests on the fitted dose curve; in most records, active means well fitted curve in the direction sought with a large enough effect; inconclusive means small, poorly fitted or top-dose-only effect, or another doubt; inactive means no such curve, though single readings can be large; an effect the other way counts as inactive or inconclusive. Potency means the concentration at half of the fitted maximal effect.
SMILES,MmCpn inh,FUS suppressor,Abeta yeast res,aSyn rescue,TDP43 rescue,ClpP mod
COc1ccc2c(C)cc(=O)oc2c1C,0%,i,i,2%,10%,?
CC(C)(C)N1C(=O)[C@H]2[C@@H](c3ccc(Br)cc3)N3C(=O)N(c4cccc(Br)c4)C(=O)[C@@]3(Cc3ccccc3)[C@H]2C1=O,-2%,5µM*,i,1%,7%,0%
O=C(Nc1ccccc1Cl)c1ccc(-c2ccccn2)s1,-5%,i,i,-1%,11µM*,-1%
COC(=O)c1ccc2c(=O)n(CCCCCC(=O)N3CCN(c4cc(C)ccc4C)CC3)c(=O)[nH]c2c1,.,?,i,.,-7%,0%
COc1cccc(C=C(C(C)=O)C(=O)c2ccccc2)c1,.,i,i,?,11µM*,4%
Cc1cc(C(F)(F)F)c2c(C)nn(-c3ccccc3)c2n1,.,i,i,-8%,-13%,28µM*
CCCc1cc(N2CCOCC2)n2nc(C)c(-c3ccccc3)c2n1,0%,i,i,-1%,13%,-5%
Cc1cccc(N2CCN(c3nc4ccccc4c4nnc(C)n34)CC2)c1C,.,i,i,.,20%,-2%
O=C1CC2(CCN(C(=O)c3ccc(Br)cc3)CC2)Oc2ccccc21,0%,i,i,13%,-24%,32µM*
O=C1c2ccccc2NC(c2ccccc2)N1Cc1ccccc1 (stereo not given),.,i,i,9%,16µM*,-3%
COc1ccc(-c2csc(Nc3ccccc3)n2)cc1,-8%,i,?,-27%,10µM*,.
Cc1oc2ccc(O)c(CN3CCN(C)CC3)c2c1C(=O)Nc1cccc(Cl)c1C,.,i,i,.,22%,-2%
OC[C@@H]1[C@@H](c2ccccc2)C(c2ccccc2)=NN1c1ccccc1,-4%,i,?,?,13µM*,4%
COc1ccc(S(=O)(=O)N2CCOCC2)cc1NC(=O)Cc1ccsc1,-1%,.,i,-1%,7%,20µM*
CCN(CCCNC(=O)CN1N=C(c2ccccc2)CCC1=O)c1ccccc1,.,i,i,.,7%,-1%
CCOc1ccc(CCNC(=O)c2ccc(CSCc3ccccc3C)o2)cc1OCC,.,i,i,.,32%,-4%
Cc1ccc2c(c1)CC1(CN2C)C(=O)OC2(CCCCC2)OC1=O,0%,i,i,-1%,22%,-3%
O=C(NC1CCCCN(Cc2cccc(C(F)(F)F)c2)C1=O)c1c(F)cccc1F (stereo not given),.,i,.,.,.,.
CCC1CCCN1Cn1cnc2c([nH]c3ccccc32)c1=O (stereo not given),0%,.,i,-1%,18%,25µM*
CC(C)(C)c1ccc(C(=O)Nc2cc(Cl)c(Cl)cc2C(=O)O)cc1,.,i,.,.,.,.
O=C(Nc1cc(Cl)ccc1-n1cncn1)c1ccc([N+](=O)[O-])o1,0%,i,i,-28%,14µM*,1%
O=C(c1cnn(C(=O)c2ccco2)c1)c1cc(Cl)cc(Cl)c1O,1%,.,i,10%,?,-2%
CC(=O)c1ccc(NC(=O)Cn2cnc3nc4c(cc3c2=O)CC(C)CC4)cc1 (stereo not given),.,i,i,.,4%,-1%
COC(=O)C1C(=O)c2c([nH]c(C(=O)OCCOC(C)C)c2C)CC1C (stereo not given),0%,i,i[9.22 µM],0%,11%,32µM*
CN(Cc1nc2ccccc2c(=O)[nH]1)C(=O)c1ccccc1OCc1ccc(Cl)cc1,1%,i,i,13%,20µM*,-1%
SMILES,MmCpn inh,FUS suppressor,Abeta yeast res,aSyn rescue,TDP43 rescue,ClpP mod
Cc1cccc(-c2nnc(NC(=O)c3ccc(Cl)cc3)o2)c1,-2%,i,?,7.1µM*,?,-1%
Cc1ccc(Nc2c(-c3ccc(C)o3)nc3ccccn23)cc1,.,.,.,-23%,.,4%
Cc1ccccc1CNc1nc(N(C)C)nc2c1cnn2C,.,i,i,.,20µM*,-18%
CC(=O)Nc1cc(-c2ccccc2)ccc1O,0%,i,i,4%,16%,4%
COc1ccc(OCCn2c(C(C)Oc3ccccc3)nc3ccccc32)cc1 (stereo not given),.,i,?,.,20µM*,0%
CC1(C)CC(=O)C=C(NC2=CC3OC(c4ccccc4)OCC3OC2=O)C1 (stereo not given),-2%,.,i,13µM*,13µM*,-1%
O=C(/C=C/c1ccc(Cl)cc1Cl)N1CCN(c2ccc([N+](=O)[O-])c(N3CCOCC3)c2)CC1,0%,.,i,-7%,?,1%
CCOC(=O)C1CCN(c2nc3c(S(=O)(=O)c4ccc(Br)cc4)nnn3c3ccsc23)CC1,.,?,i,.,4%,14µM*
CCOc1ccccc1N1CCN(C(=O)c2cc3c(s2)CCC3)CC1,-5%,i,i,17%,18%,0%
CCOC(=O)c1nc(N)c(C(=O)OCC)[nH]1,-1%,i,i,18%,9%,14µM*
Cc1cc(O)c(C(c2ccc(Cl)cc2)N2CCN(c3ccccc3)CC2)c(=O)n1Cc1ccco1 (stereo not given),.,i,i,.,14%,0%
S=c1[nH]c(-c2ccccc2)cn1-c1ccccc1,-2%,i,13µM*,0%,13µM*,-29%
COC(=O)c1ccc(-n2c(C)cc(C(=O)CSc3cccc[n+]3[O-])c2C)cc1,-10%,i,i,?,14µM*,2%
CC(=O)N(C)c1ccc(NC(=S)Nc2cccc3ccccc23)cc1,-4%,i,i,-1%,14%,32µM*
CCN1C(=O)C(Cc2nc3ccccc3c(=O)n2-c2ccccc2)c2cc(Br)ccc21 (stereo not given),.,?,i,.,?,-6%
CC1CCN(c2c([N+](=O)[O-])nn(-c3ccc4c(c3)OCCO4)[n+]2[O-])CC1,1%,?,i,15%,13µM*,0%
COc1cc(OC)cc(C(=O)NCCc2csc(-c3ccc(C(F)(F)F)cc3)n2)c1,.,i,i,.,18µM*,32µM*
N#Cc1ccccc1OCC(=O)Nc1ccc2c(c1)OCCO2,0%,.,i,3%,?,1%
Cc1ccc(C(=O)NCC(=O)OCc2cc(=O)n3nc(C4CCCCC4)sc3n2)cc1,.,i,i,.,14%,-5%
